Inconclusive results are not listed. Activity calls are given as the source filed them. Calls follow the shape of the dose curve; as a rule, active = well fitted cell-killing curve with a large enough effect; inconclusive = small, poorly fitted or top-dose-only effect, or effect the other way; inactive = flat fitted curve, though single readings scatter.
Test: qHTS of pediatric cancer cell lines to identify multiple opportunities for drug repurposing: Confirmatory screen for Rh18 cells (AID 1347125); also: nearly all actives have a fitted effect of over 55% in size
Conditions: Rh18 rhabdomyosarcoma cells, viability; series mostly up to 45.9 µM; activity change, negative = cytotoxic: at the top concentration
Description: Drug repurposing or repositioning has been offered as a strategy for drug development in oncology programs. This approach has special potential for childhood cancers and other rare or orphan diseases, where the expected return on new drug development has been a disincentive to pharmaceuticals.
In this project we exploit the poly-pharmacology of drugs to discover new indications via phenotypic screening of a panel of 19 well-characterized cell lines derived from solid tumors seen in children and adolescents. The goal is to identify approved drugs with previously unrecognized anticancer properties that has the potential to reveal new mechanisms and biological processes involved in carcinogenesis or drug resistance. We employed a titration-based paradigm (quantitative high-throughput screening or qHTS), where all compounds were tested at multiple concentrations for their effect on cell viability. Concentration-response curves (CRCs) were derived directly from the primary screen, and both potency and efficacy values were used to identify compounds with robust bioactivity profiles. We screened the NIH Chemical Genomics Center (NCGC) Pharmaceutical Collection (NPC) and Mechanism Interrogation Plate (MIPE) small molecule collections of approved and investigational compounds against these cell lines; and measured metabolically active cells after 48 hours of compound treatment as a proxy for cell viability.
Assay Submitter: Nathalia J. Martinez, National Center for Advancing Translational Sciences, National Institutes of Health, Rockville, MD, USA; email: natalia.martinez@nih.gov
[1] Shen, M et al. Quantitative high-throughput phenotypic screening of pediatric cancer cell lines identifies multiple opportunities for drug repurposing. Oncotarget 2017 Dec 19;9(4):4758-4772. PMID 29435139.
The cells were obtained from University of North Carolina (UNC), Pediatric Preclinical Testing Program (PPT), and Coriell Institute (CI).
qHTS cell viability assay:
Cells were assayed in growth media at a density of 500-1,000 cells/well. Five microliters of cells were dispensed into 1,536-well, white, solid-bottom, TC-treated plates (Greiner Bio One) using a multidrop dispenser and incubated at 37 degrees C, 5% CO2, under a humidified atmosphere for 5 hours. Twenty-three nanoliters of compounds and controls (neutral control DMSO or positive control bortezomib at final concentration of 2.3 µM) were subsequently transferred by Kalypsys pintool. For primary screens, the MIPE collection was tested at 11-point dilutions (final concentrations range from 0.78 nM to 46 µM) and the NPC collection at 8-point dilutions (final concentrations range from 0.59 nM to 46 µM). Compounds tested in follow-up screens were assayed at 11-point dilutions. Cells were incubated for 48 hours, followed by addition of 3 µL of CellTiter-Glo (Promega). After a 15 min incubation at room temperature, samples were analyzed for luminescence intensity using a ViewLux High-throughput CCD imager equipped with clear filters.
% is scaled to controls: 0 for no effect and ±100 for the full control effect; potency is read from the fitted curve at half-maximal effect.

Row | SMILES | activity change, negative = cytotoxic | Potency
1 | Cc1ccc(C(=O)Oc2ccc(C(O)CNC(C)(C)C)cc2OC(=O)c2ccc(C)cc2)cc1 (centres undefined) | -17.8% (inactive) | –
2 | CC[C@@]1(O)C(=O)OCc2c1cc1n(c2=O)Cc2c-1nc1ccccc1c2/C=N/OC(C)(C)C | – | 0.465 µM (active)
3 | COc1cc(/C=C/C(N)=O)cc(OC)c1OC | -23.9% (inactive) | –
4 | Nc1c2ccccc2nc2ccccc12 | – | 4.65 µM (active)
5 | CCOC(=O)O[C@]1(C(=O)OCCl)CC[C@H]2[C@@H]3CCC4=CC(=O)C=C[C@]4(C)[C@H]3[C@@H](O)C[C@@]21C | 2.43% (inactive) | –
6 | CC(C)(C)CC(=O)OCC(=O)[C@@]1(O)CC[C@H]2[C@@H]3CCC4=CC(=O)C=C[C@]4(C)[C@H]3[C@@H](O)C[C@@]21C | -3.71% (inactive) | –
7 | CC(=O)OCC(=O)[C@@]1(O)[C@H](OC(C)=O)C[C@H]2[C@@H]3CCC4=CC(=O)C=C[C@]4(C)[C@@]3(F)[C@@H](O)C[C@@]21C | -9.36% (inactive) | –
8 | CCCCC(CC)CNC(=O)CC(C)OC(=O)CCC(=O)O (centres undefined) | 0.0668% (inactive) | –
9 | CCCCC(=O)OCC(=O)[C@H]1[C@H](C)C[C@H]2[C@@H]3C[C@H](F)C4=CC(=O)C=C[C@]4(C)[C@@]3(F)[C@@H](O)C[C@@]21C | – | 20.8 µM (active)
10 | O=[N+]([O-])c1ccc(O)c2ncccc12 | – | 10.4 µM (active)
11 | C[C@H]1C[C@H]2[C@@H]3CCC4=CC(=O)C=C[C@]4(C)[C@H]3C(=O)C[C@]2(C)[C@@]1(O)C(=O)CO | – | 3.29 µM (active)
12 | CCCC(=O)O[C@]1(C(=O)CCl)[C@@H](C)C[C@H]2[C@@H]3CCC4=CC(=O)C=C[C@]4(C)[C@@]3(F)C(=O)C[C@@]21C | -16.6% (inactive) | –
13 | CO[C@@H]1[C@@H](OC)[C@H](C)[C@@](O)(CC(=O)O)O[C@H]1[C@H](C)[C@H]1O[C@@]2(CC[C@@](C)([C@H]3CC[C@@](C)([C@@H]4O[C@@H]([C@H]5O[C@](C)(O)[C@H](C)C[C@@H]5C)C[C@@H]4OC4C[C@H](OC)[C@@H](OC)[C@H](C)O4)O3)O2)C[C@H](O)[C@H]1C (some centres undefined) | – | 6.57 µM (active)
14 | Cc1cc(OCCOCC[N+](C)(C)Cc2ccccc2)ccc1C(C)(C)CC(C)(C)C | – | 18.5 µM (active)
15 | CCN(CC)CC(=O)OCC(=O)[C@@]1(O)CC[C@H]2[C@@H]3CCC4=CC(=O)CC[C@]4(C)[C@H]3[C@@H](O)C[C@@]21C | 3.54% (inactive) | –
16 | CCC1=C[C@@H]2CN(C1)Cc1c([nH]c3ccccc13)[C@@](C(=O)OC)(c1cc3c(cc1OC)N(C)[C@H]1[C@@](O)(C(=O)OC)[C@H](OC(C)=O)[C@]4(CC)C=CCN5CC[C@]31[C@@H]54)C2 | -21.1% (inactive) | –
17 | CC(=O)[C@@]1(O)CC[C@H]2[C@@H]3C[C@H](C)C4=CC(=O)CC[C@]4(C)[C@H]3CC[C@@]21C | -11.1% (inactive) | –
18 | Cc1nc(N)nc(N)c1-c1ccc(Cl)c(Cl)c1 | -8.84% (inactive) | –
19 | CC(=O)OCC(=O)[C@@]1(O)CCC2C3CCC4=CC(=O)CC[C@]4(C)C3[C@@H](O)C[C@@]21C (some centres undefined) | -25.6% (inactive) | –
20 | N=C(N)c1ccc(OCCCOc2ccc(C(=N)N)cc2)cc1 | 0.65% (inactive) | –
21 | CC(C)=CCC/C(C)=C/CC/C(C)=C/C(=O)OCC(=O)[C@@]1(O)CC[C@H]2[C@@H]3CCC4=CC(=O)C=C[C@]4(C)[C@H]3[C@@H](O)C[C@@]21C | -9.45% (inactive) | –
22 | CC(=O)O[C@@H]1C(=O)O[C@@H]2[C@H]1OC(=O)[C@@H]2OC(C)=O | -19.7% (inactive) | –
23 | C[C@]12CCC(=O)C=C1CC[C@@H]1[C@@H]2[C@@H](O)C[C@@]2(C)[C@H]1CC[C@]2(O)C(=O)COC(=O)CCC(=O)O | 6.22% (inactive) | –
24 | CCCC(=O)O[C@]1(C(=O)COC(=O)CC)CC[C@H]2[C@@H]3CCC4=CC(=O)CC[C@]4(C)[C@H]3[C@@H](O)C[C@@]21C | 5.07% (inactive) | –
25 | CCC(=O)O[C@]1(C(=O)COC)[C@@H](C)C[C@H]2[C@@H]3CCC4=CC(=O)C=C[C@]4(C)C3(F)[C@@H](O)C[C@@]21C (some centres undefined) | 2.88% (inactive) | –
26 | CCC1(c2cnc[nH]2)Cc2ccccc2C1 | – | 16.5 µM (active)
27 | CN(C)CCN(Cc1ccsc1)c1ccccn1 | -28.2% (inactive) | –
28 | CCc1cc2cc(OC)c(OC)cc2c(Cc2ccccc2)n1 | -14.8% (inactive) | –
29 | C[C@H]1C[C@@H]2[C@H]([C@@H](O)C[C@@]3(C)[C@H]2CC[C@]3(O)C(=O)CO)[C@@]2(C)C=CC(=O)C=C12 | -26.6% (inactive) | –

Reference: PubChem BioAssay (NCATS)
